Experimental findings from PubChem BioAssay (NCI) are described below.

About 79,000 compounds went through this panel and 15% of them were active in at least one assay; those are over-represented in the sample as a whole. Calls of active or inactive are those of the source. Rule as the data show it: active = growth inhibition above about 70%; inactive = the rest. Where a SMILES comes first, the peptide text is derived from it. Bridges are numbered along the chain shown (N, C = ends). Roman numbers before positions name the chains, in order. The star is where a group is joined. Cbz = O=C(OCc1ccccc1)*

A short description of the first assay: NCI Yeast Anticancer Drug Screen. Data for the rad50 strain (AID 155).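 Also: 0% = growth of vehicle-only cultures of the same strain.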 To be noted: S. cerevisiae rad50 strain growth inhibition; at 50.0 µM; hits give high values. In short, it runs like this:
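Readout: growth inhibition relative to vehicle-treated cultures. Compound exposure was carried out in a genetically defined yeast strain deficient in DNA damage repair.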
`CCOC(=O)c1c(C)c(=O)cnc2c(C#N)cnn12`: the growth inhibition is -4.55% (inactive).

As for `COc1ccc(-c2c3c(n(C4OC(COC(C)=O)C(OC(C)=O)C(OC(C)=O)C4OC(C)=O)c(=S)c2C#N)CC(C)(C)CC3=O)cc1` (stereo not given), the growth inhibition is -2.05% (inactive).

Turning to `O=c1[nH]c(Nc2ccc(Cl)c(C(F)(F)F)c2)nc2nc[nH]c12`, the growth inhibition is 17.7% (inactive).

For the compound `COC1OC(CO)C(OC(C)=O)C(OC(C)=O)C1OC(C)=O` (stereo not given), the growth inhibition was -2.05% (inactive).

On to `COc1cc2c(c(Cl)c1OC)CCN(C)CC2c1ccccc1` (stereo not given), for which the growth inhibition was -5.25% (inactive).

On to `Clc1ccccc1CSc1cc(SCc2ccccc2Cl)nc(SCc2ccccc2Cl)n1`, for which the growth inhibition is -8% (inactive).

With `NNc1nnnc2ccccc12`, the growth inhibition is 14.2% (inactive).

Regarding `O=C(NCCCl)Oc1ccccc1`, the growth inhibition was 6.85% (inactive).

Take `CCCCn1cnc2ccc(N)cc2c1=O`: the growth inhibition was -1.7% (inactive).

As to `CCCCCCCCCCCC(=O)OCCS(=O)(=O)CCOC(=O)CCCCCCCCCCC`, the growth inhibition was 30% (inactive).

As to `Cc1ccc(NC(=O)C(=O)C2NC(=S)NC2=O)c([N+](=O)[O-])c1` (stereo not given), the growth inhibition was 8.35% (inactive).

Take `CC(C)C(NC(=O)C(CSSCC(NC(=O)OCc1ccccc1)C(=O)NC(C(=O)O)C(C)C)NC(=O)OCc1ccccc1)C(=O)O` (stereo not drawn) (I: Cbz-Cys-Val-OH / II: Cbz-Cys-Val-OH; disulfide I:1-II:1; configuration not given here): the growth inhibition is 1.4% (inactive).

As to `S=C(Cl)Sc1ccc(-c2ccc(SC(=S)Cl)cc2)cc1`, the growth inhibition was 2.7% (inactive).

Regarding `NC(CSC(c1ccccc1)(c1ccccc1)c1ccc(C(=O)O)cc1)C(=O)O` (stereo not given), the growth inhibition was 54.2% (inactive).

In the case of `CCCCC1(N=[N+]=[N-])C(=O)c2cccc3c2N(CCC3)C1=O` (stereo not given), the growth inhibition is 48.8% (inactive).

As to `CC1(C)OC[C@@H](O)[C@H](Br)CO1`, the growth inhibition is -14.7% (inactive).

On to `C=COC(=O)C(Cc1ccccc1)NC(=O)OCc1ccccc1` (stereo not given), for which the growth inhibition is -5.2% (inactive).

Turning to `CCOC(=O)C12CC(COc3ccc([N+](=O)[O-])cc3)ON1OC(COc1ccc([N+](=O)[O-])cc1)C2` (stereo not given), the growth inhibition is 23.9% (inactive).

As to `CN(C)c1ccc(N=C2C=CC(=C(C#N)C#N)c3ccccc32)cc1`, the growth inhibition was -24% (inactive).

Consider `O=C1CSC(c2cccnc2)N1CCN1C(=O)CSC1c1cccnc1` (stereo not given), for which the growth inhibition was 3.75% (inactive).

As for `CCOC(=O)N/C=C/C(C)=O`, the growth inhibition was -31.1% (inactive).

In the case of `CCN(CC)CCCNc1ccc2ncn3c4ccc(O)cc4c(=O)c1c23`, the growth inhibition is -14.8% (inactive).

Take `CC/C(C=O)=C\NC(=O)Nc1ccccc1`: the growth inhibition was 9.35% (inactive).

For `O=S1(=O)CC=CC1`, the growth inhibition is -10.2% (inactive).

For `CC(C)CCCC(C)C1CCC2C3CCC4=C/C(=N/O)CCC4(C)C3CCC12C` (stereo not given), the growth inhibition was 40.2% (inactive).

`CCCC(C)(O)C(C)(C)C` (stereo not given): the growth inhibition was 6.85% (inactive).

On to `Cc1ccsc1/C=N/Nc1nncc2ccccc12`, for which the growth inhibition is 20.3% (inactive).

For the compound `COc1cc2cc3c(c(O)c2c(O)c1/C=C/C(C)C)C(=O)CC(C)(OC(C)=O)C3` (stereo not given), the growth inhibition is 36.3% (inactive).

For the compound `O=P1(O)Oc2ccc3ccccc3c2-c2c(ccc3ccccc23)O1`, the growth inhibition was -0.4% (inactive).

As to `Nc1cccc(OCC(O)CN2CCN(c3ccccc3)CC2)c1` (stereo not given), the growth inhibition is 3.7% (inactive).

As to `Cc1ccc(S(=O)(=O)/N=[N+](\[O-])c2ccc(N(C)C)cc2)cc1`, the growth inhibition was -32.4% (inactive).

Regarding `CCOC(=O)N1CCN(C(=S)N/N=C(\C)c2cnccn2)CC1`, the growth inhibition is 99.3% (active).

On to `NC1C2CC3CC1CC(C2)O3` (stereo not given), for which the growth inhibition was -10.8% (inactive).

As to `NCCN1CCCCCc2ccccc21`, the growth inhibition is -63.2% (inactive).

On to `[C-]#[N+]N=P(c1ccccc1)(c1ccccc1)c1ccccc1`, for which the growth inhibition was -18% (inactive).

Regarding `C=CCc1cc(OC)c2c(c1)C(OC)CC(c1ccc(OC)c(OC)c1)O2` (stereo not given), the growth inhibition was -3.7% (inactive).

With `COc1ccc(N(C)S(=O)(=O)c2ccccc2)cc1`, the growth inhibition is 15.1% (inactive).

In the case of `Nc1cccc2c1C(=O)c1c(N)cccc1C2=O`, the growth inhibition is 99.3% (active).

In the case of `Cc1ccc(NC2=CC(=O)c3ccccc3C2=O)cc1`, the growth inhibition is 22.4% (inactive).

On to `COC(=O)C(=NNc1ccccc1[N+](=O)[O-])C(=O)OC`, for which the growth inhibition is 15.9% (inactive).

The next assay in a line: NCI Yeast Anticancer Drug Screen. Data for the mec2-1 strain (AID 157). To be noted: S. cerevisiae mec2-1 strain, at 50.0 µM, hits give high values. The procedure, abridged:
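Strain: mec2-1 (DNA repair/cell cycle alteration). Compound exposure, then growth measured; inhibition expressed relative to vehicle.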
For the compound `CCOC(=O)c1c(C)c(=O)cnc2c(C#N)cnn12`, the growth inhibition was -6.75% (inactive).

With `COc1ccc(-c2c3c(n(C4OC(COC(C)=O)C(OC(C)=O)C(OC(C)=O)C4OC(C)=O)c(=S)c2C#N)CC(C)(C)CC3=O)cc1` (stereo not given), the growth inhibition was -0.8% (inactive).

For the compound `O=c1[nH]c(Nc2ccc(Cl)c(C(F)(F)F)c2)nc2nc[nH]c12`, the growth inhibition was 7.55% (inactive).

As for `COC1OC(CO)C(OC(C)=O)C(OC(C)=O)C1OC(C)=O` (stereo not given), the growth inhibition was 16.5% (inactive).

Take `COc1cc2c(c(Cl)c1OC)CCN(C)CC2c1ccccc1` (stereo not given): the growth inhibition was -15.3% (inactive).

Turning to `Clc1ccccc1CSc1cc(SCc2ccccc2Cl)nc(SCc2ccccc2Cl)n1`, the growth inhibition was -2.75% (inactive).

In the case of `NNc1nnnc2ccccc12`, the growth inhibition is 1.1% (inactive).

Consider `O=C(NCCCl)Oc1ccccc1`, for which the growth inhibition is -15.5% (inactive).

As for `CCCCn1cnc2ccc(N)cc2c1=O`, the growth inhibition was 1.85% (inactive).

Regarding `CCCCCCCCCCCC(=O)OCCS(=O)(=O)CCOC(=O)CCCCCCCCCCC`, the growth inhibition was 4.35% (inactive).

Regarding `Cc1ccc(NC(=O)C(=O)C2NC(=S)NC2=O)c([N+](=O)[O-])c1` (stereo not given), the growth inhibition is 3.25% (inactive).

Regarding `CC(C)C(NC(=O)C(CSSCC(NC(=O)OCc1ccccc1)C(=O)NC(C(=O)O)C(C)C)NC(=O)OCc1ccccc1)C(=O)O` (stereo not drawn) (I: Cbz-Cys-Val-OH / II: Cbz-Cys-Val-OH; disulfide I:1-II:1; configuration not given here), the growth inhibition is 11.3% (inactive).

For the compound `S=C(Cl)Sc1ccc(-c2ccc(SC(=S)Cl)cc2)cc1`, the growth inhibition is -2.5% (inactive).

Consider `NC(CSC(c1ccccc1)(c1ccccc1)c1ccc(C(=O)O)cc1)C(=O)O` (stereo not given), for which the growth inhibition is -4.1% (inactive).

`CCCCC1(N=[N+]=[N-])C(=O)c2cccc3c2N(CCC3)C1=O` (stereo not given): the growth inhibition was 30.9% (inactive).

Turning to `CC1(C)OC[C@@H](O)[C@H](Br)CO1`, the growth inhibition is -36% (inactive).

As for `C=COC(=O)C(Cc1ccccc1)NC(=O)OCc1ccccc1` (stereo not given), the growth inhibition was 10.8% (inactive).

Turning to `CCOC(=O)C12CC(COc3ccc([N+](=O)[O-])cc3)ON1OC(COc1ccc([N+](=O)[O-])cc1)C2` (stereo not given), the growth inhibition was 7.8% (inactive).

Turning to `CN(C)c1ccc(N=C2C=CC(=C(C#N)C#N)c3ccccc32)cc1`, the growth inhibition was -6.05% (inactive).

With `O=C1CSC(c2cccnc2)N1CCN1C(=O)CSC1c1cccnc1` (stereo not given), the growth inhibition is 4.15% (inactive).

Consider `CCOC(=O)N/C=C/C(C)=O`, for which the growth inhibition is -14.2% (inactive).

In the case of `CCN(CC)CCCNc1ccc2ncn3c4ccc(O)cc4c(=O)c1c23`, the growth inhibition was -36.3% (inactive).

With `CC/C(C=O)=C\NC(=O)Nc1ccccc1`, the growth inhibition is -21.6% (inactive).

For `O=S1(=O)CC=CC1`, the growth inhibition is 3.45% (inactive).

For `CC(C)CCCC(C)C1CCC2C3CCC4=C/C(=N/O)CCC4(C)C3CCC12C` (stereo not given), the growth inhibition was 12.2% (inactive).

With `CCCC(C)(O)C(C)(C)C` (stereo not given), the growth inhibition was 8.65% (inactive).

For the compound `Cc1ccsc1/C=N/Nc1nncc2ccccc12`, the growth inhibition is 5.35% (inactive).

On to `COc1cc2cc3c(c(O)c2c(O)c1/C=C/C(C)C)C(=O)CC(C)(OC(C)=O)C3` (stereo not given), for which the growth inhibition is 8.95% (inactive).

Turning to `O=P1(O)Oc2ccc3ccccc3c2-c2c(ccc3ccccc23)O1`, the growth inhibition is 30.3% (inactive).

Take `Nc1cccc(OCC(O)CN2CCN(c3ccccc3)CC2)c1` (stereo not given): the growth inhibition was 8.6% (inactive).

Take `Cc1ccc(S(=O)(=O)/N=[N+](\[O-])c2ccc(N(C)C)cc2)cc1`: the growth inhibition is -3.35% (inactive).

As for `CCOC(=O)N1CCN(C(=S)N/N=C(\C)c2cnccn2)CC1`, the growth inhibition is 99.5% (active).

For `NC1C2CC3CC1CC(C2)O3` (stereo not given), the growth inhibition was -8.1% (inactive).

For `NCCN1CCCCCc2ccccc21`, the growth inhibition was -53% (inactive).

On to `[C-]#[N+]N=P(c1ccccc1)(c1ccccc1)c1ccccc1`, for which the growth inhibition was -20.8% (inactive).

As to `C=CCc1cc(OC)c2c(c1)C(OC)CC(c1ccc(OC)c(OC)c1)O2` (stereo not given), the growth inhibition was -34.3% (inactive).

For `COc1ccc(N(C)S(=O)(=O)c2ccccc2)cc1`, the growth inhibition is -8.9% (inactive).

As for `Nc1cccc2c1C(=O)c1c(N)cccc1C2=O`, the growth inhibition was 99.4% (active).

On to `Cc1ccc(NC2=CC(=O)c3ccccc3C2=O)cc1`, for which the growth inhibition was 6.45% (inactive).

Turning to `COC(=O)C(=NNc1ccccc1[N+](=O)[O-])C(=O)OC`, the growth inhibition was 5% (inactive).
